Shown are actives, neighbours in structure and some others; about 12% of the full set was active somewhere.
HP1b binding inh: HTS for Inhibitors of HP1-beta Chromodomain Interactions with Methylated Histone Tails | Chromobox protein homolog 1 (Homo sapiens), P83916 | AlphaScreen HP1-beta / biotin-H3K9me3 peptide binding | Potency, µM (top dose mostly 114 µM), for the others: top-dose activity change, negative = inhibition, hits mostly inhibitors | 0.56% of 390,000 active | AID 540317, 2011; also: potency is read from the fitted curve at half-maximal effect; nearly all actives have a fitted effect of over 70% in size
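Compound inhibition of the preformed complex between 50 nM HP1-beta and 50 nM biotinylated H3K9me3 peptide was read by AlphaScreen. Buffer was PBS pH 7.4 with 0.01% Tween-20. Incubations ran 30 min at room temperature, with 10 ug/mL donor/acceptor beads.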
G9a block: qHTS Assay for Inhibitors of Histone Lysine Methyltransferase G9a. G9a H3K9 monomethylation, AlphaScreen, 2 h. 8.8% of 350,000 active. Potency, µM (highest dose often 102 µM), for inactives: top-dose activity, negative = inhibition, usual class: inhibitors. Histone-lysine N-methyltransferase EHMT2 (Homo sapiens), Q96KQ7; also: potency is read from the fitted curve at half-maximal effect; % is scaled to controls: 0 for no effect and ±100 for the full control effect; nearly all actives have a fitted effect of over 75% in size
Target sequence (Q96KQ7 913-1193 limits assumed): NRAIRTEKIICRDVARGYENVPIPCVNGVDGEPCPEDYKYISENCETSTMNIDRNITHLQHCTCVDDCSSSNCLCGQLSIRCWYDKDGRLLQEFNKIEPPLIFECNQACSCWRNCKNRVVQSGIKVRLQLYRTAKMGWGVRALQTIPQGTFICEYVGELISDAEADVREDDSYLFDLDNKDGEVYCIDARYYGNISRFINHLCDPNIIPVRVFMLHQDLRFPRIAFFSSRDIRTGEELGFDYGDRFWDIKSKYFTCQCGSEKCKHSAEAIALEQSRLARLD
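Compounds were preincubated with 20 nM G9a for 15 min, after which biotinylated H3K9 peptide (500 nM) and SAM (20 uM) started a 2 h room-temperature reaction. Monomethylated product was quantified by antibody-based AlphaScreen chemiluminescence.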
PI5P4K alpha inh: qHTS for Inhibitors of phosphatidylinositol 5-phosphate 4-kinase (PI5P4K). PI5P4Kalpha enzyme, ADP-Glo luminescence, 60 min; stronger effect = lower value. 1.2% of 330,000 active. Phosphatidylinositol 5-phosphate 4-kinase type-2 alpha (Homo sapiens), P48426. max response, %; active = max response of -50% or lower; inconclusive = between -30% and -50%; inactive = -30% or higher; also: value at the top dose of about 77 µM; % is scaled to controls: 0 for no effect and ±100 for the full control effect
Target sequence (P48426 whole entry, looked up): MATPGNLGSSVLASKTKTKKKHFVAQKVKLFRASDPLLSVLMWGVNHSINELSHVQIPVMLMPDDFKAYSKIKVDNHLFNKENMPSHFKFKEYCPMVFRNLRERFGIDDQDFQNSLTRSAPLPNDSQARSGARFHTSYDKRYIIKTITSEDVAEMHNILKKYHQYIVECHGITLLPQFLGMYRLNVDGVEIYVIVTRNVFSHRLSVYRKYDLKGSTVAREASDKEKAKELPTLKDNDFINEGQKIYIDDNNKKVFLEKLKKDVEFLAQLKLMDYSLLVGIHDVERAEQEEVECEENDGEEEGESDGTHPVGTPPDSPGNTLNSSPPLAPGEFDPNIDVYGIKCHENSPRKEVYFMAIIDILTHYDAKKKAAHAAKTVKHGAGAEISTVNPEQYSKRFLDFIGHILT
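qHTS, 1536-well: enzyme/substrate mix, compound by pin tool, 5 microM ATP final; RT 60 min; ADP-Glo reagents 1 (45 min) then 2 (30 min); luminescence.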
BAZ2B block: qHTS Assay for Inhibitors of BAZ2B; AID 504333, 2011; AlphaScreen BAZ2B-H3K14Ac peptide displacement; Bromodomain adjacent to zinc finger domain protein 2B (Homo sapiens), Q9UIF8; 4.4% of 360,000 active; Potency, µM (top dose mostly 114 µM), inactives show at the highest dose activity change, negative = inhibition, most hits filed as inhibitors; also: potency is read from the fitted curve at half-maximal effect; % is scaled to controls: 0 for no effect and ±100 for the full control effect; nearly all actives have a fitted effect of over 60% in size
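AlphaScreen luminescence quantifies BAZ2B engagement of H3K14Ac peptide; the protein and biotinylated peptide are both at 50 nM final, buffer PBS pH 7.4 with 0.01% Tween-20, all steps at room temperature.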
PLK1 PBD inh: qHTS for Inhibitors of PLK1-PDB (polo-like kinase 1 - polo-box domain): Primary Screen; Serine/threonine-protein kinase PLK1 (Homo sapiens), P53350; Plk1 PBD binding of FITC phosphopeptide, fluorescence polarization; Potency, µM, without a hit: max response, negative = inhibition, most hits filed as inhibitors; 2.8% of 360,000 active; AID 720504, 2013; also: potency is read from the fitted curve at half-maximal effect; series mostly up to about 57 µM; % is scaled to controls: 0 for no effect and ±100 for the full control effect; nearly all actives have a fitted effect of over 65% in size
JMJD2A Tudor inh: qHTS Assay for Inhibitors of JMJD2A-Tudor Domain; Potency, µM (top dose mostly 114 µM), without a hit: at the highest dose activity change, negative = inhibition, usual class: inhibitors; Lysine-specific demethylase 4A (Homo sapiens), O75164; 4.4% of 390,000 active; AlphaScreen JMJD2A-Tudor / H3K4me3 peptide binding; also: potency is read from the fitted curve at half-maximal effect; % is scaled to controls: 0 for no effect and ±100 for the full control effect; nearly all actives have a fitted effect of over 50% in size
Numbers without * were called inactive; u = inconclusive; x = no result shown; [ ] = another dose, or the depositor's remark. Unless noted, calls follow the shape of the dose curve; as a rule, active = well fitted curve in the direction sought with a large enough effect; inconclusive = small, poorly fitted or top-dose-only effect, or another doubt; inactive = no such curve, though single readings can be large; an effect the other way counts as inactive or inconclusive.

SMILES	HP1b binding inh	G9a block	PI5P4K alpha inh	BAZ2B block	PLK1 PBD inh	JMJD2A Tudor inh
CN1C(=O)C2(Oc3ccccc3C3CC(c4ccccc4)=NN32)c2ccccc21 (stereo not given)	17%	u	1	-33%	-18%	u
COc1cc(OC)c(NS(=O)(=O)c2ccc(Cl)c(C(=O)OC(C)C(=O)N3CCCC3)c2)cc1Cl (stereo not given)	-6%	-4%[59 µM]	5	-30%	-17%	-28%
O=C(Nc1nc(-c2cccs2)cs1)C1=COCCO1	u	10%	-24	1%	3.4µM*	14µM*
COc1ccc2c(c1)CC(C(=O)Nc1ccc(OC)cc1OC)CO2 (stereo not given)	36%[57 µM]	-41%[59 µM]	x	-18%	x	-23%
Cc1cccc(C)c1OCCCCn1c(C2CC(=O)N(c3ccc(F)cc3)C2)nc2ccccc21 (stereo not given)	16%	14µM*	x	-15%	x	u
N#Cc1c(Nc2ccc(Cl)cc2)s[nH]c1=O	-5%	x	u	-5%	u	79µM*
O=C(CN1CCN(C(=O)C2CCCO2)CC1)Nc1ccc(F)cc1 (stereo not given)	32%	22%	11	-3%	5%	-7%
Cc1cccc(CNC(=O)Cc2csc3ccccc23)c1	45%	9%[59 µM]	x	11%	x	-5%
O=C(NCc1ccccc1Cl)C(=O)NCC(c1cccs1)S(=O)(=O)c1cccs1 (stereo not given)	26%	-4%[59 µM]	x	-2%	x	-5%
c1ccc2c(CN3CCSCC3)cccc2c1	u	-5%[0.501 µM]	-2	u	-13%	20µM*
Cc1ccc(OCCOCCOc2cccc3cccnc23)c(Br)c1	u	14%	-6	9%	27µM*	-1%[57.1 µM]
COc1ccc(Cl)cc1NS(=O)(=O)c1ccc2[nH]c3c(c2c1)CCCC3	0%	u	x	-37%	x	u
COc1ccc(Cl)cc1NC(=O)C(C)n1c(=O)cc(C(F)(F)F)c2c(C)nn(C)c21 (stereo not given)	-1%	33%[59 µM]	x	0%	x	-8%
COc1ccc(NC(C)C(=O)Nc2ccc(C#N)cc2)cc1Cl (stereo not given)	3%	-2%[59 µM]	5	u	-7%	u
Cc1cc2nc(/N=C(\N)NC(=O)N3c4ccccc4Sc4ccccc43)nc(C)c2cc1C	6%	50µM*	0	-35%	-5%	-35%
CN1CCN(C(=O)CCN2C(=O)/C(=C/c3ccc(F)cc3)SC2=S)CC1	-7%	71µM*	2	u	-17%	-27%
O=C(c1nc(-c2ccc(Cl)cc2)n2c1CCCCC2)N1CCN(c2ccc(F)cc2)CC1	u	u	x	40µM*	x	40µM*
COc1ccccc1C(=O)NC(=O)COC(=O)CNC(=O)c1ccc(Cl)cc1Cl	41%	50µM*	1	6%	-1%	3%
COc1ccc(C(=O)/C=C/NCc2ccc(F)cc2)cc1OC	10%	50µM*	0	-12%	-4%	-17%
CC(=Nc1ccccc1O)c1sc2ccccc2c1O	8%	u	1	u	11%	u
O=C(Cn1cnc([N+](=O)[O-])n1)N/N=C/c1cc(Cl)ccc1O	19%	8%	0	28µM*	-1%	32µM*
CC(C)Cn1c(-c2ccc(F)cc2)n[nH]c1=S	u	u	-3	5%	-24%	7.9µM*
O=C(NCCCN1CCN(c2ccc(F)cc2)CC1)c1cc2c(Cl)nc3ccccc3c2s1	24%	-3%[59 µM]	x	-16%	x	-12%
COCCSc1ccccc1C(=O)Nc1cc([N+](=O)[O-])ccc1OC	18%	40µM*	2	-17%	-12%	-14%
CC1CN(c2cc(=O)n(-c3ccccc3)c(=O)[nH]2)CC(C)O1 (stereo not given)	10%	40µM*	7	10%	0%	1%
SMILES	HP1b binding inh	G9a block	PI5P4K alpha inh	BAZ2B block	PLK1 PBD inh	JMJD2A Tudor inh
C/C=C/Cn1c(SCc2ccccc2)nc2c1c(=O)[nH]c(=O)n2C	-21%	35µM*	-3	-8%	24µM*	-20%
O=C(/C=C\c1ccco1)Nc1cc([N+](=O)[O-])ccc1F	22%	-14%[59 µM]	-6	6%	-8%	-16%
CCn1c(CCCOc2ccc(Cl)cc2Cl)nnc1SCC(=O)Nc1cc(F)ccc1C	21%	12%[59 µM]	4	2%	5%	-23%
Cc1ccccc1Nc1nnc(SCC(=O)Nc2ccccc2[N+](=O)[O-])s1	u	45µM*	u	u	-21%	u
CC(OC(=O)c1cccc(-n2cnnn2)c1)C(=O)Nc1ccc(N(C)C)cc1 (stereo not given)	28%	7.1µM*	-7	-5%	-8%	-12%
O=[N+]([O-])c1cccnc1Sc1n[nH]c(-c2ccc(Cl)cc2)n1	21%	x	0	-4%	-22%	-13%
O=C(CNC(=O)c1ccc(Cl)cc1)Nc1ccc(S(=O)(=O)Nc2ncccn2)cc1	23%	22µM*	-6	u	-3%	-5%
CCOC(=O)C1=NN(C(C)=O)C2(CC(=O)N(c3cccc(C)c3)C2=O)C1 (stereo not given)	-5%	24%	-20	4%	27µM*	-15%
CS(=O)(=O)c1nc([N+](=O)[O-])nn1CCCc1ccccc1	12%	x	-2	x	-20%	-17%
O=C(CSc1ccc([N+](=O)[O-])cc1)OCC(=O)N1CCCC1=O	23%	3%[12.7 µM]	8	2%	-24%	-17%
COc1ccccc1CC(=O)N1CCN(c2ccccn2)CC1	16%	4%[59 µM]	0	6%	1%	-7%
O=C(CN1CCN(c2ncc(C(F)(F)F)cc2Cl)CC1)NCCNc1ncc(C(F)(F)F)cc1Cl	28%	-3%[12.7 µM]	39	2%	-3%	-13%
CCOc1ccc(C(c2c(O)cc(C)n(Cc3ccco3)c2=O)N2CCN(C)CC2)cc1 (stereo not given)	1%[57 µM]	u	x	-10%	x	u
CC(Nc1nc(-c2ccc3c(c2)NC(=O)CO3)cs1)c1ccccc1 (stereo not given)	33%	u	6	u	17µM*	-21%
CCCCC1=CC2=CC(=O)C(C)(OC(=O)c3cccs3)C(=O)C2=CO1 (stereo not given)	7%	x	-87*	x	-28%	u
Cc1n[nH]c(=S)n1-c1ccccc1	20%	x	3	-31%	-19%	89µM*
c1ccc(CNc2ccc3ccccc3n2)nc1	8%	11%	x	-5%	-3%	8.9µM*
Cc1cccc(C)c1NC(=O)CN(C)CC(=O)Nc1ccccc1Oc1ccccc1	13%	5%	-2	-2%	-9%	-23%

Bioassay records (PubChem)
